# Measured values as given in PubChem BioAssay (EPA / NIEHS).
# Where “and” joins values, the source holds several entries; their conditions need not be identical. Equal values may be shown once. Where a structure was tested more than once in an assay, its records may differ in their call. Calls of active or inactive are those of the source. Rule for the calls: active = hit-call score of the fitted dose curve at least 0.9, where 1 is the maximum; inactive = score below 0.9.
# Legend:
# [1] = read-out: Collagen I, COL1A1 (gene 1277); experiment: BSK_hDFCGF_CollagenI: BioMAP Diversity Plus: hDFCGF Assay for Collagen I Biomarker Activity (AID 2284250); conditions: primary human foreskin fibroblasts
# Outline: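 Collagen I quantified by ELISA 24 h after chemical dosing of human dermal fibroblast primary cells, with parallel SRB staining (0.1%, TCA-fixed, 560 nm) for overt cytotoxicity.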
# [2] = read-out: Interferon-inducible T-cell alpha chemoattractant (ITAC), CXCL11 (gene 6373); experiment: BSK_hDFCGF_ITAC: BioMAP Diversity Plus: hDFCGF Assay for Interferon-inducible T-cell alpha chemoattractant (ITAC) Biomarker Activity (AID 2284251); conditions: primary human foreskin fibroblasts
# Outline: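 I-TAC levels were read by ELISA on human dermal foreskin fibroblast primary cultures 24 h after dosing, analysed against DMSO in the positive direction. Cytotoxicity was assessed alongside by sulforhodamine B total-protein staining.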
# [3] = read-out: Plasminogen activator inhibitor-1 (PAI1), SERPINE1 (gene 5054); experiment: BSK_KF3CT_PAI1: BioMAP Diversity Plus: KF3CT Assay for Plasminogen activator inhibitor-1 (PAI1) Biomarker Activity (AID 2284252); conditions: primary human keratinocytes with fibroblasts
# Outline: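 PAI-1 levels quantified by ELISA after 24 h compound exposure of primary human skin keratinocytes co-cultured with fibroblasts. Activity is the gain relative to DMSO; cytotoxicity tracked in parallel cultures via SRB staining.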
# [4] = read-out: Monocyte Chemoattractant Protein-1 (MCP1), CCL2 (gene 6347); experiment: BSK_IMphg_MCP1: BioMAP Diversity Plus: IMphg Assay for Monocyte Chemoattractant Protein-1 (MCP1) Biomarker Activity (AID 2284253); conditions: primary human endothelial cells with macrophages
# Outline: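 ELISA readout of MCP-1 at 24 hours in IMphg co-cultures of venular endothelial cells and macrophages, normalised to DMSO; parallel cultures stained with sulforhodamine B for overt cytotoxicity.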
# [5] = read-out: Interleukin-8 (IL8), CXCL8 (gene 3576); experiment: BSK_KF3CT_IL8: BioMAP Diversity Plus: KF3CT Assay for Interleukin-8 (IL8) Biomarker Activity (AID 2284254); conditions: primary human keratinocytes with fibroblasts
# Outline: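 IL-8 by ELISA in primary human skin co-culture (keratinocytes plus fibroblasts) 24 h post-dose, DMSO as baseline. Cytotoxicity assessed in parallel by sulforhodamine B total-protein staining.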
# [6] = read-out: Macrophage Inflammatory Protein-1 Alpha (MIP1a), CCL3 (gene 6348); experiment: BSK_IMphg_MIP1a: BioMAP Diversity Plus: IMphg Assay for Macrophage Inflammatory Protein-1 Alpha (MIP1a) Biomarker Activity (AID 2284255); conditions: primary human endothelial cells with macrophages
# Outline: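 MIP-1a protein levels were quantified by ELISA after 24 h treatment of human endothelial cell–macrophage co-cultures, compared with DMSO. Parallel cultures were fixed with TCA and stained with 0.1% SRB to gauge overt cytotoxicity.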
# [7] = read-out: Plasminogen activator inhibitor-1 (PAI1), SERPINE1 (gene 5054); experiment: BSK_MyoF_PAI1: BioMAP Diversity Plus: MyoF Assay for Plasminogen activator inhibitor-1 (PAI1) Biomarker Activity (AID 2284256); conditions: primary human lung fibroblasts;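 for outcome: PAI-1 protein level measured by ELISA in fibroblast cultures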
# Outline: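 Human lung fibroblasts (MyoF system) were exposed to test chemicals for 24 h, then PAI-1 was quantified by ELISA. Activity was fitted in the positive (signal-gain) direction relative to DMSO vehicle as baseline.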
# [8] = read-out: CD69, CD69 (gene 969); experiment: BSK_IMphg_CD69: BioMAP Diversity Plus: IMphg Assay for CD69 Biomarker Activity (AID 2284257); conditions: primary human endothelial cells with macrophages
# Outline: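 Readout is ELISA for CD69 in primary human venular endothelial cell/macrophage co-culture, taken at 24 h post-dosing. SRB staining of parallel cultures gauged overt cytotoxicity; signal increase versus DMSO defined activity.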
# [9] = read-out: Eotaxin 3, CCL26 (gene 10344); experiment: BSK_BF4T_Eotaxin3: BioMAP Diversity Plus: BF4T Assay for Eotaxin 3 Biomarker Activity (AID 2284258); conditions: primary human bronchial epithelial cells with fibroblasts
# Outline: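 ELISA measurement of Eotaxin-3 after 24 h chemical exposure in a bronchial epithelial/dermal fibroblast co-culture, with DMSO as baseline. Parallel SRB staining (0.1% SRB after 10% TCA fixation, 560 nm) flagged overt cytotoxicity.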
# [10] = read-out: Monocyte Chemoattractant Protein-1 (MCP1), CCL2 (gene 6347); experiment: BSK_BF4T_MCP1: BioMAP Diversity Plus: BF4T Assay for Monocyte Chemoattractant Protein-1 (MCP1) Biomarker Activity (AID 2284259); conditions: primary human bronchial epithelial cells with fibroblasts
# Outline: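 MCP-1 ELISA readout taken 24 h after dosing in the BF4T system (bronchial epithelial cells plus dermal fibroblasts). Parallel SRB total-protein staining flagged cytotoxicity; DMSO served as baseline, positive fitting direction.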
# [11] = read-out: Intercellular Adhesion Molecule 1 (ICAM1), ICAM1 (gene 3383); experiment: BSK_BF4T_ICAM1: BioMAP Diversity Plus: BF4T Assay for Intercellular Adhesion Molecule 1 (ICAM1) Biomarker Activity (AID 2284260); conditions: primary human bronchial epithelial cells with fibroblasts
# Outline: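 ICAM-1 levels measured by ELISA after 24 h chemical treatment of bronchial epithelial cell/dermal fibroblast co-cultures, read against DMSO baseline. Overt cytotoxicity checked in parallel cultures by sulforhodamine B staining.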
# [12] = read-out: Interleukin-8 (IL8), CXCL8 (gene 3576); experiment: BSK_MyoF_IL8: BioMAP Diversity Plus: MyoF Assay for Interleukin-8 (IL8) Biomarker Activity (AID 2284261); conditions: primary human lung fibroblasts
# Outline: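 IL-8 quantified by ELISA after 24 h compound exposure of primary human lung fibroblasts. SRB staining of parallel cultures flagged cytotoxicity; DMSO served as baseline.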
# [13] = read-out: CD90, THY1 (gene 7070); experiment: BSK_BF4T_CD90: BioMAP Diversity Plus: BF4T Assay for CD90 Biomarker Activity (AID 2284262); conditions: primary human bronchial epithelial cells with fibroblasts
# Outline: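 CD90 levels by ELISA after 24 h treatment of human bronchial epithelial cell/dermal fibroblast cultures, analysed versus DMSO. Overt cytotoxicity checked in parallel cultures by sulforhodamine B staining.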
# [14] = read-out: Interleukin-8 (IL8), CXCL8 (gene 3576); experiment: BSK_BF4T_IL8: BioMAP Diversity Plus: BF4T Assay for Interleukin-8 (IL8) Biomarker Activity (AID 2284263); conditions: primary human bronchial epithelial cells with fibroblasts
# Outline: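 Human bronchial epithelial cells with dermal fibroblasts co-culture; IL-8 measured by ELISA 24 hours after dosing, fitted vs DMSO. Cytotoxicity tracked in parallel cultures by SRB total-protein staining.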
# [15] = read-out: Interleukin-1 alpha (IL1a), IL1A (gene 3552); experiment: BSK_BF4T_IL1a: BioMAP Diversity Plus: BF4T Assay for Interleukin-1 alpha (IL1a) Biomarker Activity (AID 2284264); conditions: primary human bronchial epithelial cells with fibroblasts
# Outline: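 ELISA read-out of IL-1α from bronchial epithelial cell/dermal fibroblast co-cultures 24 h after compound addition. Increases scored against DMSO negative control. Cytotoxicity monitored by sulforhodamine B staining of parallel cultures.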
# [16] = read-out: Decorin, DCN (gene 1634); experiment: BSK_MyoF_Decorin: BioMAP Diversity Plus: MyoF Assay for Decorin Biomarker Activity (AID 2284265); conditions: primary human lung fibroblasts
# Outline: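 Decorin protein was quantified by ELISA 24 h after chemical addition to primary human lung fibroblasts and analysed as increase over DMSO. Cytotoxicity was tracked in parallel cultures by SRB total-protein staining read at 560 nm.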
# [17] = read-out: KRT18 (gene 3875); experiment: BSK_BF4T_Keratin818: BioMAP Diversity Plus: BF4T Assay for Keratin 818 Biomarker Activity (AID 2284266); conditions: primary human bronchial epithelial cells with fibroblasts
# Outline: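 Keratin 8/18 levels quantified by ELISA after 24 h chemical treatment of bronchial epithelial cell/dermal fibroblast co-cultures, fitted in positive direction relative to DMSO. Parallel SRB staining tracks overt cytotoxicity.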
# [18] = BSK_MyoF_SRB: Viability Assessment in the BioMAP Diversity Plus: MyoF Assay (AID 2284267); conditions: primary human lung fibroblasts;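 note: total protein by SRB absorbance in parallel cultures as cytotoxicity measure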
# Outline: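 Cytotoxicity read-out: after 10% TCA fixation, parallel human lung fibroblast cultures were stained with 0.1% SRB at 24 h post-dosing and read at 560 nm; DMSO served as baseline.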
# [19] = read-out: Matrix Metallopeptidase 1 (MMP1), MMP1 (gene 4312); experiment: BSK_MyoF_MMP1: BioMAP Diversity Plus: MyoF Assay for Matrix Metallopeptidase 1 (MMP1) Biomarker Activity (AID 2284268); conditions: primary human lung fibroblasts
# Outline: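 Human lung fibroblasts (MyoF system) exposed to chemical for 24 h in 96-well format; MMP1 biomarker quantified by ELISA, with activity fitted in the positive direction relative to DMSO baseline.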
# [20] = read-out: TIMP metallopeptidase inhibitor 1 (TIMP1), TIMP1 (gene 7076); experiment: BSK_MyoF_TIMP1: BioMAP Diversity Plus: MyoF Assay for TIMP metallopeptidase inhibitor 1 (TIMP1) Biomarker Activity (AID 2284269); conditions: primary human lung fibroblasts
# Outline: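 Primary human lung fibroblasts, MyoF multiplex system; chemical exposure 24 h; TIMP-1 by ELISA; positive fitting direction vs DMSO control.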
smiles,measurement,setting,value
OCCC(F)(F)C(F)(F)C(F)(F)C(F)(F)C(F)(F)C(F)(F)C(F)(F)C(F)(F)F,AC50,[1],17.8 µM (active)
same,outcome,[1],inactive
same,AC50,[2],12.4 µM (active)
same,AC50,[3],15.1 µM (active) and 15.7 µM (active)
same,AC50,[4],49.6 µM (active) and 45.9 µM (active)
same,outcome,[5],inactive
same,outcome,[6],inactive
same,AC50,[7],17.1 µM (active) and 11.1 µM (active)
same,AC50,[8],30 µM (active) and 7.45 µM (active)
same,AC50,[9],13.5 µM (active) and 9.61 µM (active)
same,AC50,[10],21.2 µM (active) and 30 µM (active)
same,AC50,[11],30 µM (active)
same,AC50,[12],14.9 µM (active)
same,outcome,[12],inactive
same,outcome,[13],inactive
same,outcome,[14],inactive
same,AC50,[15],21.5 µM (active)
same,outcome,[15],inactive
same,AC50,[16],15.1 µM (active) and 14.5 µM (active)
same,AC50,[17],38.6 µM (active)
same,outcome,[17],inactive
same,AC50,[18],15.1 µM (active) and 14.7 µM (active)
same,outcome,[19],inactive
same,AC50,[20],13.1 µM (active) and 9.78 µM (active)
C[C@@H]1C[C@H]2[C@@H]3CCC4=CC(=O)C=C[C@]4(C)[C@@]3(F)[C@@H](O)C[C@]2(C)[C@@]1(O)C(=O)COP(=O)(O)O,outcome,[1],inactive
same,AC50,[2],1.1 µM (active)
same,outcome,[2],inactive
same,outcome,[3],inactive
same,AC50,[4],1.04 µM (active) and 1.15 µM (active)
same,outcome,[5],inactive
same,AC50,[6],946 nM (active) and 574 nM (active)
same,outcome,[7],inactive
same,outcome,[8],inactive
same,AC50,[9],951 nM (active)
same,outcome,[9],inactive
same,outcome,[10],inactive
same,outcome,[11],inactive
same,outcome,[12],inactive
same,outcome,[13],inactive
same,outcome,[14],inactive
same,outcome,[15],inactive
same,outcome,[16],inactive
same,outcome,[17],inactive
same,outcome,[18],inactive
same,outcome,[19],inactive
same,AC50,[20],562 nM (active)
same,outcome,[20],inactive
FC(F)(I)C(F)(F)C(F)(F)C(F)(F)C(F)(F)C(F)(F)I,AC50,[1],14 µM (active) and 10.1 µM (active)
same,outcome,[1],inactive
same,AC50,[2],5.16 µM (active) [middle of 5 runs]
same,AC50,[3],6.91 µM (active) [middle of 5 runs]
same,AC50,[4],39.8 µM (active) [middle of 5 runs]
same,AC50,[5],6.35 µM (active) [middle of 5 runs]
same,AC50,[7],6 µM (active) [middle of 5 runs]
same,AC50,[8],37.9 µM (active) [middle of 5 runs]
same,AC50,[9],8.19 µM (active) [middle of 5 runs]
same,AC50,[10],8.32 µM (active) [middle of 5 runs]
same,AC50,[12],15 µM (active) and 16.4 µM (active) and 15.6 µM (active)
same,outcome,[12],inactive
same,AC50,[13],6.21 µM (active)
same,outcome,[13],inactive
same,AC50,[14],14.9 µM (active) [middle of 5 runs]
same,AC50,[15],22.7 µM (active) [middle of 5 runs]
same,AC50,[16],7.74 µM (active) [middle of 5 runs]
same,AC50,[18],7.31 µM (active) [middle of 5 runs]
same,outcome,[19],inactive
same,AC50,[20],7.01 µM (active) [middle of 5 runs]
